Here are results for 19 compounds from PubChem BioAssay (NCATS).

Inconclusive results are not listed. Active and inactive are the calls of the source. The call rests on the fitted dose curve. Some results are limits rather than exact numbers.
Potency means the concentration at half of the fitted maximal effect.

A short description of one assay: Cell Viability - HepG2 (AID 433).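 Further: potency for ATP loss meaning cytotoxicity.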 Conditions: qHTS. Summed up:
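Cytotoxicity read as ATP loss (CellTiter-Glo luminescence) after 40 hr compound exposure of HepG2, 1500 cells/well, 37 °C. AC50 by Hill equation; 0% set by DMSO, 100% inhibition by 100 uM tamoxifen.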
(In general: qHTS replaces the single test concentration by a dilution series.)
For `Cc1cc2nc3c(=O)[nH]c(=O)nc-3n(C[C@H](O)[C@H](O)[C@H](O)CO)c2cc1C`, the Potency was > 92 µM (inactive).
Consider `Oc1cccc(O)c1`, for which the Potency is > 92 µM (inactive).
The same measure, in the same setting: the result for `Cc1c(O)cccc1C(=O)N[C@@H](CSc1ccccc1)[C@H](O)CN1C[C@H]2CCCC[C@H]2C[C@H]1C(=O)NC(C)(C)C` reads 24.6 µM (active); that for `COc1ccccc1O`, > 92 µM (inactive); that for `NCCNCCNCCNCCN`, > 92 µM (inactive).
Still for that read-out and setting: next, `NCCNCCNCCN`: > 92 µM (inactive); `O=C1O[C@H]([C@@H](O)CO)C(O)=C1O`: > 92 µM (inactive).
With `Cc1cc(CC(=O)O)n(C)c1C(=O)c1ccc(Cl)cc1`, the Potency was > 92 µM (inactive).
Consider `CCCCCCCCCCCCOS(=O)(=O)O`, for which the Potency was > 92 µM (inactive).
Take `CC1(C)[C@@H]2CC[C@@]1(C)C(=O)C2`: the Potency was > 92 µM (inactive).
The same measure, in the same setting: the result for `Nc1ccc(S(=O)(=O)Nc2nccs2)cc1` reads > 92 µM (inactive); that for `NC(=O)c1ncn([C@@H]2O[C@H](CO)[C@@H](O)[C@H]2O)n1`, > 92 µM (inactive).
Turning to `CCCCOC(=O)c1ccc(O)cc1`, the Potency is > 92 µM (inactive).
Take `CC12CCC(CC1)C(C)(C)O2`: the Potency is > 92 µM (inactive).
In the case of `[Cl][In]([Cl])[Cl]`, the Potency was > 92 µM (inactive).
On the same count and under the same terms, next, `C[C@]12C[C@H](O)[C@H]3[C@@H](CCC4=CC(=O)CC[C@@]43C)[C@@H]1CC[C@@H]2C(=O)CO`: > 92 µM (inactive).
Consider `O=C1c2c(O)cccc2Cc2cccc(O)c21`, for which the Potency was > 92 µM (inactive).
The same measure, in the same setting: next, `COC(=O)C1=C(C)NC(C)=C(C(=O)OC)C1c1ccccc1[N+](=O)[O-]`: > 92 µM (inactive).

Another assay is described as follows: Cell Viability - MRC5 (AID 434).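 Further: potency reflects cytotoxicity seen as loss of intracellular ATP.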 Conditions: MRC5 lung fibroblast viability, qHTS. Summed up: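 MRC5 normal human lung fibroblasts, 1500 cells/well, exposed to compound for 40 hr at 37 C. Cellular ATP was read by CellTiter-Glo luminescence; data normalized to DMSO and 100 uM tamoxifen, with AC50 from Hill fits.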
On to `Cc1cc2nc3c(=O)[nH]c(=O)nc-3n(C[C@H](O)[C@H](O)[C@H](O)CO)c2cc1C`, for which the Potency is > 92 µM (inactive).
On to `Oc1cccc(O)c1`, for which the Potency is > 92 µM (inactive).
Consider `Cc1c(O)cccc1C(=O)N[C@@H](CSc1ccccc1)[C@H](O)CN1C[C@H]2CCCC[C@H]2C[C@H]1C(=O)NC(C)(C)C`, for which the Potency is 31.7 µM (active).
Still for that read-out and setting: next, `COc1ccccc1O`: > 92 µM (inactive).
On the same count and under the same terms, next, `NCCNCCNCCNCCN`: > 92 µM (inactive); `NCCNCCNCCN`: > 92 µM (inactive).
With `O=C1O[C@H]([C@@H](O)CO)C(O)=C1O`, the Potency was > 92 µM (inactive).
On the same count and under the same terms, the result for `Cc1cc(CC(=O)O)n(C)c1C(=O)c1ccc(Cl)cc1` reads > 92 µM (inactive); that for `CCCCCCCCCCCCOS(=O)(=O)O`, > 92 µM (inactive); that for `CC1(C)[C@@H]2CC[C@@]1(C)C(=O)C2`, > 92 µM (inactive).
Still for that read-out and setting: the result for `NC(=O)N/N=C/c1ccc([N+](=O)[O-])o1` reads > 92 µM (inactive); that for `Nc1ccc(S(=O)(=O)Nc2nccs2)cc1`, > 92 µM (inactive).
Consider `NC(=O)c1ncn([C@@H]2O[C@H](CO)[C@@H](O)[C@H]2O)n1`, for which the Potency is > 92 µM (inactive).
Regarding `CCCCOC(=O)c1ccc(O)cc1`, the Potency was > 92 µM (inactive).
Same read-out and setting: the result for `CC12CCC(CC1)C(C)(C)O2` reads > 92 µM (inactive); that for `[Cl][In]([Cl])[Cl]`, > 92 µM (inactive).
Same read-out and setting: the result for `C[C@]12C[C@H](O)[C@H]3[C@@H](CCC4=CC(=O)CC[C@@]43C)[C@@H]1CC[C@@H]2C(=O)CO` reads > 92 µM (inactive); that for `O=C1c2c(O)cccc2Cc2cccc(O)c21`, > 92 µM (inactive).
